From the supplement of paper PMC6555819

Assays:
Assay in all cases: PBM binding z-score (relative to random genomic background probes); higher = stronger binding; sequences stand for … in GC…GCGATTGACAGCGTAGAATGAAGG
[1] = system: FXR:RXRa (NR concentration 270 nM, RXRa partner concentration 90 nM)
Method in brief: (§1)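 Custom Agilent 4×180K protein-binding microarrays carried double-stranded probes, each with a 34-nt variable region. These regions held direct-repeat seeds, single-nucleotide variants, half-site ablations and random human genomic background sequences. Ligand-free nuclear receptor dimers were incubated on the arrays for 1 h, antibodies against each partner (one per run) detected binding, and scanned fluorescence was regression-normalized. Binding z-scores take the random background probes as reference.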

[2] = system: LXRa:RXRa (NR concentration 270 nM, RXRa partner concentration 90 nM)
Method in brief: as §1

[3] = system: LXRa homodimer (NR concentration 270 nM)
Method in brief: as §1

[4] = system: LXRb:RXRa (NR concentration 270 nM, RXRa partner concentration 90 nM)
Method in brief: as §1

[5] = system: LXRb homodimer (NR concentration 270 nM)
Method in brief: as §1

[6] = system: PPARa:RXRa (NR concentration 270 nM, RXRa partner concentration 90 nM)
Method in brief: as §1

[7] = system: PPARg:RXRa (NR concentration 180 nM, RXRa partner concentration 90 nM)
Method in brief: as §1

[8] = system: PPARg:RXRa 270nM:90nM, anti-RXR (NR concentration 270 nM, RXRa partner concentration 90 nM)
Method in brief: as §1

[9] = system: PPARg:RXRa 30nM:10nM, anti-RXR (NR concentration 30 nM, RXRa partner concentration 10 nM)
Method in brief: as §1

[10] = system: PPARg:RXRa 90nM:30nM, anti-RXR (NR concentration 90 nM, RXRa partner concentration 30 nM)
Method in brief: as §1

[11] = system: PPARg:RXRa DBDmut IVT, anti-RXR (DBD mutation: RXRa K156A/R161A, NR concentration 270 nM, RXRa partner concentration 90 nM)
Method in brief: as §1

[12] = system: PPARg:RXRa IVT, anti-PPARg (NR concentration 270 nM, RXRa partner concentration 90 nM)
Method in brief: as §1

[13] = system: PPARg DBDmut:RXRa IVT, anti-PPARg (DBD mutation: PPARg1 K132A/R137A, NR concentration 270 nM, RXRa partner concentration 90 nM)
Method in brief: as §1

[14] = system: PPARg DBDmut IVT, anti-PPARg (DBD mutation: PPARg1 K132A/R137A, NR concentration 270 nM)
Method in brief: as §1

[15] = system: PPARg homodimer (NR concentration 180 nM)
Method in brief: as §1

[16] = system: PXR:RXRa (NR concentration 270 nM, RXRa partner concentration 90 nM)
Method in brief: as §1

[17] = system: PXR homodimer (NR concentration 270 nM)
Method in brief: as §1

[18] = system: RARa:RXR (NR concentration 270 nM, RXRa partner concentration 90 nM)
Method in brief: as §1

[19] = system: RARa homodimer (NR concentration 270 nM)
Method in brief: as §1

[20] = system: RARb:RXRa (NR concentration 270 nM, RXRa partner concentration 90 nM)
Method in brief: as §1

| Sequence | PBM binding z-score [1] | PBM binding z-score [2] | PBM binding z-score [3] | PBM binding z-score [4] | PBM binding z-score [5] | PBM binding z-score [6] | PBM binding z-score [7] | PBM binding z-score [8] | PBM binding z-score [9] | PBM binding z-score [10] | PBM binding z-score [11] | PBM binding z-score [12] | PBM binding z-score [13] | PBM binding z-score [14] | PBM binding z-score [15] | PBM binding z-score [16] | PBM binding z-score [17] | PBM binding z-score [18] | PBM binding z-score [19] | PBM binding z-score [20] |
| --- | --- | --- | --- | --- | --- | --- | --- | --- | --- | --- | --- | --- | --- | --- | --- | --- | --- | --- | --- | --- |
| CCAGACAGGTGAAAGGTAACTCAATCTGGTACGC | 0.545 | 0.735 | -0.0709 | 1.09 | -0.161 | 3.43 | 5.5 | 6.13 | 3.94 | 5.99 | 2.13 | 2.83 | -0.064 | -0.205 | 1.32 | 1.09 | 0.164 | 2.31 | 0.578 | 1.11 |
| CCGACTCGGGCATAAGGTTACCATAAGCCAGCCC | 0.235 | 2.34 | -0.549 | 0.615 | -1.1 | 1.14 | 0.783 | 1.19 | -0.332 | 0.652 | 0.661 | -0.167 | -1.02 | -2 | 0.278 | 0.0235 | -0.204 | 0.884 | -0.315 | 1.36 |
| CGTCAAATTTCAACTAAGGTAACGTAAAGCACGC | 1.08 | 0.429 | 0.483 | 0.87 | 0.711 | 0.628 | 0.633 | 0.149 | 0.303 | 0.502 | 0.435 | 0.656 | 1.41 | 1.4 | 0.372 | 0.319 | 0.588 | 0.981 | 1.04 | 0.603 |
| AGAATGAGGTTAAGATCAGGGAGACAGAATACAT | 2.07 | 1.66 | 0.293 | 1.69 | -0.0325 | 3.31 | 2.15 | 2.29 | 0.947 | 1.62 | 3.04 | 2.59 | 1.8 | 0.747 | 0.955 | 1.26 | 0.933 | 1.95 | 0.709 | 1.91 |
| CAAACTAGGTCACCGGAAGGTCACAGTCCGCATG | 6.17 | 5.52 | 4.03 | 4.77 | 1.26 | 5.9 | 9.97 | 7.71 | 6.06 | 7.55 | 8.58 | 9.08 | 2.66 | 1.61 | 8.88 | 5.64 | 1.29 | 7.62 | 3.12 | 5.42 |
| ACTTACAGGTCAACGAGGTTATAGCACGCGTATA | 6.79 | 5.97 | 3.32 | 4.66 | 1.8 | 5.76 | 5.5 | 5.63 | 2.14 | 4.37 | 4.4 | 4.7 | 1.92 | 1.44 | 2.53 | 5.25 | 5.38 | 4.94 | 1.81 | 4.52 |
| CCTTACGGGTCACTGAGAGGTTATAGCATTTGGA | 5.67 | 4.71 | 0.946 | 3.9 | -0.26 | 5.58 | 4.88 | 4.87 | 1.69 | 3.68 | 3.25 | 3.46 | 0.696 | -0.194 | 3.62 | 5.18 | 0.124 | 5.88 | 1.03 | 4.1 |
| TATAGAGGGTCAAAGGCCAGAGTACGAATGTCGA | 6.65 | 4.84 | 0.902 | 3.76 | 1.49 | 5.82 | 8.05 | 6.87 | 5.22 | 7.09 | 2.58 | 4.43 | 0.901 | 0.741 | 2.2 | 3.62 | 0.282 | 5.1 | 1.12 | 4.11 |
| TTAACAAGGTGAAGGTCGTTGATCCCTCTGTAGA | 2.23 | 1.78 | -0.258 | 1.35 | -0.562 | 2.91 | 2.42 | 3.09 | 1.5 | 2.65 | 2.79 | 3.4 | 0.419 | 0.266 | 0.4 | 1.35 | 0.014 | 1.82 | -0.625 | 2.03 |
| GTAGACAGGTGAAACGCAGGTAACTCAGGGTGGC | 0.081 | 0.114 | -0.34 | -0.0403 | -0.733 | 0.941 | 0.744 | 0.425 | -0.305 | 0.121 | 1.08 | 0.827 | -0.547 | -0.798 | -0.292 | -0.0707 | -0.535 | 0.264 | -0.278 | 0.688 |
| CTTCCAAGGTCAGCAGGTCAGTGAAAGCGACGTG | 5.62 | 4.48 | 0.986 | 3.24 | 0.067 | 4.87 | 3.78 | 4.64 | 1.14 | 3.27 | 3.41 | 3.82 | -0.278 | -0.339 | 3.61 | 3.42 | 0.858 | 4.68 | 1.77 | 5.26 |
| ACTAGTCGGTCAGCTGAGGTCACACACAATTCGG | 5.04 | 4.68 | 4.97 | 3.86 | 1.32 | 4.15 | 2.51 | 2.99 | 0.573 | 2 | 3.9 | 3.98 | 0.395 | 0.525 | 3.35 | 5.95 | 2.63 | 4.69 | 2.2 | 4.16 |
| GCGACTGGGGCAAAGCAGGTTGCCATAAGGTTGG | -0.377 | -0.798 | -0.715 | -0.849 | -1.26 | 0.461 | 0.599 | 1.15 | -0.358 | 0.243 | 4.34 | 3.1 | -0.486 | -0.871 | -0.00419 | -0.373 | -0.521 | -0.163 | -0.719 | 0.412 |
